Compound activity as filed in PubChem BioAssay.
Most compounds without a hit are left out; they make up all but 1.2% or so of the library.
LANA-H2B inh – blocks KSHV LANA binding to histone H2A/H2B. inhibition, % (test concentration not listed). AID 2629. cell-free LANA-H2A/H2B peptide, fluorescence polarization. 320,000 compounds, 0.6% hits. Q9QR71; in the data active = inhibition mostly above about 10%, no sharp cut-off; inactive = mostly below about 6.7%
HDAC3 inh – human HDAC3 inhibition | O15379 | recombinant HDAC3, fluorogenic peptide/trypsin coupled, fluorescence | inhibition, % at 8.3 µM | 320,000 compounds, 0.15% hits | AID 2718; in the data active = inhibition above about 26%, passing the limit was not always enough; inconclusive = no clear call, values can overlap the other calls
Target sequence (O15379 whole entry, looked up): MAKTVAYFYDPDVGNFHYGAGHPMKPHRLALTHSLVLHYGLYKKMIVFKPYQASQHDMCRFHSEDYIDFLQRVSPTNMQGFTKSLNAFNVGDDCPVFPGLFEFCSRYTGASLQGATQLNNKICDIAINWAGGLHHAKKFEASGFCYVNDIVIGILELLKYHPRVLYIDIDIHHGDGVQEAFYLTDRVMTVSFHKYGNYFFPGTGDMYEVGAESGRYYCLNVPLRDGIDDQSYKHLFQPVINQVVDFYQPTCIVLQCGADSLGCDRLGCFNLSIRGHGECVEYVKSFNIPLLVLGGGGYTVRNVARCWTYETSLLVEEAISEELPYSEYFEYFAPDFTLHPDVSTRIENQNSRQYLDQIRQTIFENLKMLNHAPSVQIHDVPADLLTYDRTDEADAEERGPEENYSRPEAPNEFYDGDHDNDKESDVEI
Yeast superoxide – lowers age-related superoxide in aged yeast cells | S. cerevisiae aged cells, superoxide DHE fluorescence; active compounds read low | superoxide response (% of plate mean), % at 10 µM | 330,000 compounds, 0.18% hits;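 active = superoxide response under a set limit, about three screen SD below normal, cut at about 65% in these data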;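 note: yeast aged for seven days with compound at 30 °C before DHE staining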
HIF activator – HIF pathway transcriptional activation | U2OS HRE-luciferase reporter, luminescence; normalized: DMSO 0%, desferrioxamine 100% | activation, % at 7.5 µM (by protocol) | 300,000 compounds, 0.32% hits | AID 1910;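 active = mean activation of at least 10% of the iron chelator positive control signal, with at least half of replicates also reaching 10%; inconclusive = mean and replicate majority disagree about reaching 10%; inactive = mean and most replicates under 10%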
CR mimetic CP – confirmation of caloric restriction mimetics inhibiting yeast age-related superoxide; shares compounds with Yeast superoxide; S. cerevisiae aging, superoxide DHE fluorescence; active compounds read low; superoxide response (% of plate), % at 10 µM; 850 compounds, 1% hits;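 active = superoxide signal below 65% of the plate average of sample wells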;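 note: cells aged with compound for 7 days at 30 degrees C before staining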
DHE counter – DHE fluorescence interference, counter-screen artifact; shares compounds with Yeast superoxide; fluorescence response, % at 10 µM; S. cerevisiae BY4741, flow cytometry; active compounds read low; 850 tested, under 10 active; AID 435000;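 active = fluorescence response below 15%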;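 note: lower means stronger quenching of DHE signal or ROS scavenging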
Hits are given with their value; - = inactive; ? = inconclusive; . = no result given.

SMILES	LANA-H2B inh	HDAC3 inh	Yeast superoxide	HIF activator	CR mimetic CP	DHE counter
CSCCC(NC(=O)c1ccccc1Br)C(=O)NCc1ccc(F)cc1 (stereo unspecified)	-	-	23	-	-	-
CC(=O)c1cccc(OCCCOc2cccc3cccnc23)c1	-	-	-	-	.	.
CCOC(=O)CSc1nnc(-c2cc(OC)c(OC)c(OC)c2)o1	-	-	-	-	-	-
CNC(=S)N1N=C(c2cccs2)CC1c1ccc(F)cc1 (stereo unspecified)	-	-	65	-	-	-
Fc1ccc(-n2nnc(-c3ncc[nH]3)n2)cc1	-	-	-	-	.	.
COc1ccc(OC)c(-n2nnnc2SCC(=O)NCCc2ccccc2)c1	-	-	53	.	-	-
CCOC(=O)c1cccc(S(=O)(=O)N2CCCC2)c1	-	-	-	-	-	-
COc1ccc(CNC(=O)CN(C(=O)CCC(=O)Nc2ccccn2)c2ccc3c(c2)OCO3)cc1	-	-	-	-	.	.
CC(C)CNC(=S)NNC(=O)c1csc2c1CCC(C)C2 (stereo unspecified)	-	-	59	-	-	-
COc1ccc(OCCN2CCN(C(=O)c3ccc(OC(F)F)c(OC)c3)CC2)cc1	-	-	-	-	.	.
CC(C)(C)C(=O)N1CCN(c2ncccc2C(F)(F)F)CC1	-	-	-	-	.	.
Cc1nc2cc(-c3ccccc3)[nH]n2c(=O)c1C	-	-	-	-	-	-
CCOC(=O)C1CCN(C(=O)COc2ccc(C(=O)c3ccccc3)cc2)CC1	-	-	64	.	-	-
NC(=O)CCn1c2ccccc2c2ccccc21	-	-	-	-	-	-
CC(C)NC(=S)NC1(C)CCS(=O)(=O)C1 (stereo unspecified)	-	-	-	-	.	.
CCCCCOC(=O)CSc1nnc(-c2cc(OC)c(OC)c(OC)c2)o1	-	-	-	-	-	-
Cc1nc(N)sc1C(=O)N1N=N1	-	-	-	-	.	.
CCCCc1ccc(S(=O)(=O)NCCCN2CCCC2=O)cc1	-	-	-	-	.	.
CC(C)n1nnnc1SCC(=O)N1N=C(c2cccs2)CC1c1cccs1 (stereo unspecified)	-	-	-	.	.	.
Cc1ccc(C(=O)Nc2cccc(NC(=O)c3ccc(C)c([N+](=O)[O-])c3)n2)cc1[N+](=O)[O-]	-	-	61	-	-	-
O=C(NNC(=O)c1ccc(Cl)cc1Cl)Nc1ccccc1	-	-	63	-	-	-
O=c1cc(-c2ccccc2)nc2cc(-c3ccc(F)cc3)[nH]n12	-	-	-	-	-	-
COc1ccc(S(=O)(=O)N2CCCC2)cc1C(C)C	-	-	-	-	-	-
CCOC(=O)c1cnc2cc(-c3ccc(Br)cc3)nn2c1C	-	-	-	-	-	-
COc1cccc(N(CC(=O)N/N=C(\C)c2cccs2)S(C)(=O)=O)c1	-	-	-	-	.	.
SMILES	LANA-H2B inh	HDAC3 inh	Yeast superoxide	HIF activator	CR mimetic CP	DHE counter
O=c1c2cc(Br)ccc2nc(-c2ccc([N+](=O)[O-])cc2)n1O	-	-	-	-	.	.
O=C(CCn1cnc2ccccc21)N/N=C/c1ccc(O)cc1	-	-	65	-	-	-
Cc1cc(C)cc(C(=O)n2cnnc2N)c1	-	?	-	-	.	.
Cc1nnsc1C(=O)NNS(=O)(=O)c1cc(C(F)(F)F)cc(C(F)(F)F)c1	-	-	59	-	-	-
Cc1onc(-c2c(Cl)cccc2Cl)c1C(=O)N1CCCc2ccccc21	-	-	-	-	.	.
O=C(NNc1nc(=O)c2cccnc2s1)c1ccccc1O	-	-	50	-	-	-
COc1cccc(-c2cc3nc(-c4ccccc4)cc(=O)n3[nH]2)c1	-	-	-	-	-	-
N#Cc1ccc(Cl)cc1NC(=O)CNCc1cccs1	-	-	63	-	-	-
O=C(Cn1cnc2ccccc21)N/N=C/c1ccccn1	-	-	21	-	-	-
COc1ccc(CC(=O)Nc2cc(S(=O)(=O)N3CCOCC3)ccc2N2CCCC2)cc1OC	-	?	-	.	-	-
CN(Cc1ccc(C(F)(F)F)cc1)C(=O)C1CC(=O)N(Cc2ccco2)C1 (stereo unspecified)	-	-	-	.	.	.
O=C(c1ccco1)N1N=C(c2cccs2)CC1c1ccc(F)cc1 (stereo unspecified)	-	-	-	-	.	.
Cc1ccc2c(c1)nnn2C1CCN(S(=O)(=O)c2ccc(C(=O)N3C(C)CCCC3C)cc2)CC1 (stereo unspecified)	-	-	-	-	.	.
CCCOC(=O)CSc1nnc(-c2cc(OC)c(OC)c(OC)c2)o1	-	-	-	-	-	-
O=C(NCc1ccco1)c1nn(-c2ccccc2)c(=O)c2ccccc12	-	-	62	-	-	-
O=c1cc(CN2CCN(c3cccc(C(F)(F)F)c3)CC2)nc2sccn12	-	-	-	-	.	.
CN1C(=O)C2(OCC(CO)([N+](=O)[O-])CO2)c2ccccc21 (stereo unspecified)	-	-	-	-	.	.
COc1ccccc1NC(=O)c1ccc(C(=O)c2ccccc2)o1	-	-	-	-	.	.
CNC(=O)c1ccc(Nc2nnc(-c3ccc(C)c(S(=O)(=O)NCC4CCCO4)c3)c3ccccc23)cc1 (stereo unspecified)	-	-	-	-	-	-
OCCOCCOCCn1c2ccccc2c2ccccc21	-	-	-	-	-	-
CN(CC(=O)OCC(=O)NCc1ccccc1)S(=O)(=O)c1ccc(Cl)cc1	-	-	-	-	.	.
Cc1c(NS(=O)(=O)c2ccccc2)cc(Cl)c(O)c1C	-	-	-	-	-	-
CC(=O)Nc1ccc(Nc2nnc(-c3ccc(C)c(S(=O)(=O)NCC4CCCO4)c3)c3ccccc23)cc1 (stereo unspecified)	-	-	-	-	-	-
CN(C(=O)c1ccccc1C(=O)OCC(=O)c1ccc(F)cc1)c1ccccc1	-	-	-	.	.	.
C[C@H]1C(=O)N(C)CCN1C(=O)c1cccc(OC2CCN(CC(C)(C)C)CC2)c1	-	-	-	-	.	.
SMILES	LANA-H2B inh	HDAC3 inh	Yeast superoxide	HIF activator	CR mimetic CP	DHE counter
CC(=O)Nc1cccc(Cl)c1C(=O)O	-	-	-	-	.	.
COc1ccc(S(=O)(=O)Nc2cc(Cl)ccc2OC)cc1	-	-	-	-	-	-
CCN(C[C@H]1N[C@@](C)(C(=O)OC)[C@H]2C(=O)N(C)C(=O)[C@@H]12)S(=O)(=O)c1ccc(-c2ccccc2)cc1	-	-	-	.	.	.
CC(=O)CSc1nc2ccc(Nc3nc(N4CCOCC4)nc(N4CCOCC4)n3)cc2s1	-	-	60	-	-	-
COc1ccc(C)cc1S(=O)(=O)Nc1cc(Cl)ccc1Cl	-	-	-	-	-	-
Cc1ccc(-c2nnc(Nc3ccccc3)c3ccccc23)cc1S(=O)(=O)NCC1CCCO1 (stereo unspecified)	-	-	-	-	-	-
